In PubChem BioAssay AID686970 (National Center for Advancing Translational Sciences (NCATS), 2013):
In all, about 360,000 compounds went through this assay and about 6,000 (1.7%) were called active. Not shown: some 8% with an inconclusive outcome. The sample as a whole holds a higher share of actives than the screen did. Values without a mark were called inactive. Calls come from the whole dose curve; as a rule, active = well fitted cell-killing curve with a large enough effect; inconclusive = small, poorly fitted or top-dose-only effect, or effect the other way; inactive = flat fitted curve, though single readings scatter.

Experiment: qHTS for induction of synthetic lethality in tumor cells producing 2HG: qHTS for the HT-1080-NT fibrosarcoma cell line;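 note: NT is the 2HG producing partner of a matched IDH1 knockdown line; nearly all actives have a fitted effect of over 55% in size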;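 for activity, negative = less viability: 0% = DMSO-treated cells and -100% = media-only wells without cells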
Details: HT-1080-NT fibrosarcoma viability, CellTiter-Glo ATP luminescence, 48 h; series mostly up to 46.1 µM; activity, negative = less viability: at the top concentration
Outline: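 Viability of the 2HG-overproducing fibrosarcoma line after 48 hours of compound exposure at 37 degrees C was determined by luminescence with CellTiter-Glo, and concentration-effect curves were then fitted and categorized.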
Potency is the fitted concentration of half-maximal effect.

| Compound | activity, negative = less viability | Potency |
| --- | --- | --- |
| CC1(C)OC(=O)C2=C(CC(c3ccccc3)OC2CCc2ccccc2)O1 (stereo not given) | -19.5% | – |
| CCC(=O)N1Cc2cc(C(=O)NCc3cccc(F)c3)nc(-c3cccc(C4=CCCC4)c3)c2[C@H]1CCO | -25.7% | – |
| CC(=O)Nc1ccc(Nc2c3ccccc3nc3ccccc23)cc1 | – | 14.6 µM (active) |
| Cn1c(=N)n(CC(O)c2cccs2)c2ccccc21 (stereo not given) | 0.74% | – |
| COc1ccccc1NC(=O)/C=C/C(N)=O | – | 8.91 µM (active) |
| O=c1c2ccccc2ncn1/N=C/c1ccccc1 | 3.2% | – |
| COc1cc2nc(Cl)nc(NC3CC3)c2cc1OC | -5.51% | – |
| O=C(NCCc1ccccc1)c1cccc(NC(=O)c2ccccc2)c1 | -7.31% | – |
| COc1ccc(CN2CCCC(CNC(=O)c3ccc(F)cc3)C2)cc1OC (stereo not given) | 4.21% | – |
| C=CCn1c(CC(=O)Nc2cccc(OC)c2)nnc1SCC(=O)NC1CCCCC1 | -3.92% | – |
| COc1ccc(S(=O)(=O)N[C@@H]2C=C[C@@H](CC(=O)N3CCc4ccccc4C3)O[C@@H]2CO)cc1 | 5.92% | – |
| COc1ccc(NC(=O)CNC(=O)Cc2ccccc2)cc1OC | -0.905% | – |
| CCCC(O)(CCC)C(=O)NN(C(=O)CCl)c1cccc(C)c1 | – | 6.51 µM (active) |
| CCCC(=O)N1CCC1(C)C(=O)NCc1ccc(SC)cc1 (stereo not given) | 0.58% | – |
| O=C(Nc1ccc(Cl)cc1)c1csc([C@@H]2O[C@H](CO)[C@H](O)[C@H](O)[C@H]2O)n1 | 5.67% | – |
| COc1ccc2sc(-c3ccc(S(C)(=O)=O)cc3)c(C#Cc3cncn3C)c2c1 | – | 20.6 µM (active) |
| Cc1ccccc1C1=N/C(=C/c2cccnc2)C(=O)O1 | 15.5% | – |
| Cc1ccc(S(=O)(=O)N2C[C@]3(O)C[C@@H]4C(=O)N(c5ccccc5)C(=O)[C@@H]4C[C@]3(OC(=O)NC3CC3)C2)cc1 | 9.44% | – |
| FC(F)(F)c1ccccc1Cc1c(-c2ccccc2)nc2c3ccccc3ccn12 | 3.49% | – |
| Cc1cc(OCC(=O)Nc2nccs2)c2c(C)c(C)c(=O)oc2c1 | 8.6% | – |

| Compound | activity, negative = less viability | Potency |
| --- | --- | --- |
| CCC(C)N(C(=O)CSc1nnnn1-c1ccccc1OC)C1CCS(=O)(=O)C1 (stereo not given) | -3.07% [at 9.24 µM] | – |
| CC(C)CN1CCC1(C)C(=O)Nc1ccc(OC(F)F)cc1 (stereo not given) | 11.5% | – |
| COc1ccccc1Cc1c(-c2ccc(Cl)cc2)nc2ccc(Cl)cn12 | -12.4% | – |
| COc1ccc(-c2csc(Nc3cccc(C)n3)n2)cc1OC | 1.13% | – |
| CC(=O)Nc1cccc(Nc2ccc(C#N)cc2)c1 | 3.54% | – |
| Cc1ccc(-c2nn(-c3ccccc3)cc2C(=O)Nc2cccc(S(=O)(=O)N3CCOCC3)c2)cc1 | -0.846% | – |
| O=C(Nc1ccc2c(c1)OCCO2)C(C1CC1)N1CCC(Cc2ccccc2)CC1 (stereo not given) | -1.64% | – |
| COc1ccc(-c2sc3ccc(OC)cc3c2C#Cc2ccccn2)cc1 | -11.5% | – |
| CCN(CC)C(=O)C1=C(C)N(Cc2ccc(F)cc2)C(=O)C(CC(=O)NC2CCCC2)C1 (stereo not given) | -1.24% | – |
| NC1=CC(=O)C(=O)c2cccnc21 | – | 25.9 µM (active) |
| CCOC(=O)CNC(=O)N1c2ccccc2Sc2ccccc21 | 0% | – |
| COC(=O)[C@]12CCCCC=C1N(Cc1ccco1)C(=O)[C@H](CC(=O)NCC1CCCCC1)C2 | 17.1% | – |
| CN1CCN(C2Cc3ccc(Cl)cc3Sc3ccc(F)cc32)CC1 (stereo not given) | – | 14.6 µM (active) |
| CC(C)C1Cc2[nH][nH]c(=O)c2C(c2ccc(Cl)cc2)O1 (stereo not given) | 13.4% | – |
| COC(=O)C[C@@H]1C=C[C@@H](NC(=O)c2cccnc2)[C@@H](CO)O1 | 18.2% | – |
| COc1ccc(C(=O)N2CCCCC2c2cc(C(=O)Nc3ccc(F)c(Cl)c3)no2)cc1 (stereo not given) | -21.2% | – |
| CCN(CC)CCNc1ccc(Cl)cc1[N+](=O)[O-] | -3.02% | – |
| O=C(NN=Cc1ccccc1O)NN=Cc1ccccc1O | – | 8.2 µM (active) |
| Nc1nc(Nc2ccccc2F)nc(NC2CCCCC2)c1[N+](=O)[O-] | – | 16.4 µM (active) |
| OC(c1ccccc1)c1nc(-c2cnc3ccccc3c2)cs1 (stereo not given) | 2.55% | – |

| Compound | activity, negative = less viability | Potency |
| --- | --- | --- |
| Cc1cc(C)n2c(NCc3ccccc3)c(CC(C)C)nc2n1 | -1.83% | – |
| O=c1oc2ccccc2cc1-c1csc(Nc2ccc(O)cc2)n1 | – | 14.6 µM (active) |
| COc1ccc(NS(=O)(=O)c2ccc(NC(=O)c3ccc(N(C)S(C)(=O)=O)cc3)cc2)cc1 | – | 18.4 µM (active) |
| CC(C)CN1C(=O)CN(S(C)(=O)=O)CC1(C)C(=O)NCc1ccccc1 (stereo not given) | 25.9% | – |
| Cc1cc(C(C)(C)C)cc(C)c1N | 6.3% | – |
| CC(=O)NN=C(C)c1ccc(NC(=O)C2CC2)cc1 | -2.35% | – |
| CN(NS(=O)(=O)c1cccs1)c1ncc(C(F)(F)F)cc1Cl | 6.3% | – |
| COc1ccc(C2=Nc3ccccc3NC(=O)C2N(C(=O)c2cc3ccccc3[nH]2)c2ccccc2)cc1 (stereo not given) | -15.6% | – |
| COc1ccc(CC(NC(C)=O)C(=O)NC2CCN(C(=O)c3ccc(OC)c(OC)c3)CC2)cc1OC (stereo not given) | 8.35% | – |
| CCCc1nc2ccccc2n1C(C)C(=O)NC(C)(C)C (stereo not given) | 10.5% | – |
| O=C(O)C(=Cc1ccc([N+](=O)[O-])cc1)CCc1ccccc1 | -1.78% | – |
| CCC(=O)N1CCCC1(C)C(=O)Nc1ccc2c(c1)CCN2C(C)=O (stereo not given) | 27.2% | – |
| C(=C\c1ccccc1)/CSc1nnc(-c2cccnc2)n1Cc1ccco1 | 2.54% | – |
| Nc1nc(NCC2CCCO2)nc(Nc2ccccc2F)c1[N+](=O)[O-] (stereo not given) | -0.899% | – |
| Cc1ccc(S(=O)(=O)N2C[C@H]3C(=O)C[C@@H](c4cccc5ccccc45)N(S(=O)(=O)c4ccc(C)cc4)[C@H]3C[C@H]2c2ccc(Cl)cc2)cc1 | -0.387% | – |
| CCCCNC(=O)C[C@@H]1C[C@@]2(C(=O)OC)CC(C)(C)CC=C2N(Cc2ccco2)C1=O | 8.85% | – |
| Fc1ccc2[nH]c3c(N4CCN(Cc5ccc6c(c5)OCO6)CC4)ncnc3c2c1 | – | 23.1 µM (active) |
| COc1ccc(-c2cc(NC=O)c3ncc(-c4cccc(C(=O)N(C)C)c4)n3c2)c(OC)c1 | -20.5% | – |
| COc1ccc(CCNC(=O)/C(C#N)=C2\N=C(NC(=O)c3cccs3)c3ccccc32)cc1 | 2.15% | – |
| Cc1ccc(S(=O)(=O)N2CC[C@H]3[C@@H](C2)C(=O)C[C@@H](c2ccccc2)N3S(=O)(=O)c2ccc(C)cc2)cc1 | 1.59% | – |
